Here are results for 40 molecules from PubChem BioAssay AID504534 (National Center for Advancing Translational Sciences (NCATS), 2011).

Records with an inconclusive call do not appear. A call without a number means that no potency is given here. Activity calls are given as the source filed them. The call rests on the fitted dose curve; in most records, active means well fitted curve in the direction sought with a large enough effect; inconclusive means small, poorly fitted or top-dose-only effect, or another doubt; inactive means no such curve, though single readings can be large or run the other way.
Potency means the concentration at half of the fitted maximal effect.

The test can be described thus: Secondary Assay for Inhibitors of Human Cdc-like kinase 4 (Clk4): HEK-293 Cell Viability Assay.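 Further: cytotoxic hits lower the ATP light signal so activity reflects loss of viability.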 The settings on record: HEK-293 viability, ATP luminescence (CellTiter-Glo), 24/48 h; series mostly up to 46.1 µM. The procedure: NIH Molecular Libraries Probe Production Centers Network [MLPCN] NIH Chemical Genomics Center [NCGC] MLPCN Grant: 1R03MH084827-01 Assay Submitter (PI): Tom Misteli NCGC Assay Overview: Cytotoxicity of the active compounds in the Clk4 screens was assessed using the CellTiter-Glo Luminescent Cell Viability Assay kit (Promega, USA) in the HEK-293 (ATCC) cell line. CellTiter-Glo measures the intracellular ATP present in metabolically active cells using Ultra-Glo as the luciferase to detect ATP levels. In brief, the luciferase in the buffer catalyzes the oxidation of luciferin to oxyluciferin and light which is dependent on ATP. […] Wells treated with various concentrations of cycloheximide (Sigma) and DMSO, and wells with media alone were used as positive and negative controls, respectively. […] [1] http://www.promega.com/tbs/tb288/tb288.pdf
NCGC Assay Protocol Summary: HEK-293 cells were grown in a flask up to 80% confluence. Cells were trypsinized, washed, and resuspended in MEM Eagle + 10% FBS + 1% pen-strep media at a concentration of 120 cells/uL. Five uL/well of cell solution was dispensed into a 1536-well assay plates (Greiner, solid white medium-binding plates) with Aurora Discovery BioRAPTR Flying Reagent Dispenser (FRD; Beckton-Dickenson). Cells were pre-incubated at 37 degree Celsius, 5% CO2 for four hours. Compound and control solutions (23nL) were then transferred to the assay plate using the Kalypsys 1536-pin tool. Assay plates were re- incubated at 37 degree Celsius, 5% CO2. After 24 or 48 hours, five uL of CellTiter Glo detection reagent was added. Luminescence signal was read with Perkin Elmer ViewLux plate reader after 30 min room temperature incubation.
For `Cc1ccc(CNc2ncnc3ccc(-c4ccoc4)cc23)o1`, the Potency entry was “inactive”. On to `c1csc(CNc2ncnc3cc(-c4ccc5c(c4)OCO5)ccc23)c1`, for which the Potency entry is “inactive”. With `Cc1cccc(-c2ccc3ncnc(NCc4cccc(F)c4)c3c2)c1`, the Potency entry was “inactive”.

As to `O=Cc1ccc(-c2ccc3ncnc(NCc4cccs4)c3c2)o1`, the Potency entry was “inactive”. As for `Cc1csc(CNc2ncnc3ccc(-c4cccc(Cl)c4)cc23)c1`, the Potency entry was “inactive”. For `Cc1csc(CNc2ncnc3cc(-c4ccc5c(c4)OCO5)ccc23)n1`, the Potency entry was “inactive”. The value for `c1coc(-c2ccc3ncnc(NCc4cccs4)c3c2)c1` was “inactive”; that for `c1nc(NCC2CCOC2)c2cc(-c3ccc4c(c3)OCO4)ccc2n1` (stereo not given) was “inactive”; that for `CC(C)(C)CNc1ncnc2ccc(-c3ccc4c(c3)OCO4)cc12` was “inactive”. In the case of `CN(CCc1ccco1)c1ncnc2ccc(-c3ccc4c(c3)OCO4)cc12`, the Potency result is “inactive”. As to `COc1cccc(-c2ccc3ncnc(NCc4cccc(C)c4)c3c2)c1`, the Potency result is “inactive”. For the molecule `Cc1csc(CNc2ncnc3ccc(-c4ccco4)cc23)c1`, the Potency entry was “inactive”. In the case of `Cc1occc1-c1ccc2ncnc(NCCc3cnc[nH]3)c2c1`, the Potency result is “inactive”. Take `Cc1csc(CNc2ncnc3ccc(-c4ccc(C(=O)O)o4)cc23)n1`: the Potency result was “inactive”.

As for `Cc1ccc(CNc2ncnc3ccc(-c4ccc5c(c4)OCO5)cc23)s1`, the Potency entry was “inactive”. As for `Cc1nc(CNc2ncnc3ccc(-c4ccoc4)cc23)cs1`, the Potency result was “inactive”.

Turning to `Cc1nc(CN(C)c2ncnc3ccc(-c4ccc5c(c4)OCO5)cc23)cs1`, the Potency is 28.1 µM (active). With `Cc1ccc(CN(C)c2ncnc3ccc(-c4ccc(C(=O)O)o4)cc23)o1`, the Potency result is “inactive”. As to `O=C(O)c1ccc(-c2ccc3ncnc(NCC4CCCO4)c3c2)o1` (stereo not given), the Potency entry was “inactive”. As for `c1nc(N2CCC(N3CCCC3)CC2)c2cc(-c3ccc4c(c3)OCO4)ccc2n1`, the Potency result was “inactive”. For `Clc1ccccc1-c1ccc2ncnc(NCc3cccs3)c2c1`, the Potency entry is “inactive”.

On to `CN(CC(=O)O)c1ncnc2ccc(-c3ccc4c(c3)OCO4)cc12`, for which the Potency entry was “inactive”. `Fc1cccc(CNc2ncnc3ccc(-c4ccoc4)cc23)c1`: the Potency entry was “inactive”. For `c1csc(CCNc2ncnc3ccc(-c4ccc5c(c4)OCO5)cc23)c1`, the Potency entry was “inactive”. On to `Cc1nc(CNc2ncnc3ccc(-c4ccc5c(c4)OCO5)cc23)cs1`, for which the Potency entry is “inactive”. As to `Cc1csc(CNc2ncnc3ccc(-c4ccc5c(c4)OCO5)cc23)c1`, the Potency entry is “inactive”. With `Cc1ccc(CN(C)c2ncnc3ccc(-c4ccc(CO)o4)cc23)o1`, the Potency was 12.5 µM (active). Consider `CN(Cc1ncc[nH]1)c1ncnc2ccc(-c3ccc4c(c3)OCO4)cc12`, for which the Potency result was “inactive”. The value for `CC(O)c1ccc(-c2ccc3ncnc(N4CCOCC4)c3c2)o1` (stereo not given) was “inactive”; that for `c1nc(NCc2ccoc2)c2cc(-c3ccc4c(c3)OCO4)ccc2n1` was “inactive”. On to `CCOC(=O)c1ccc(-c2ccc3ncnc(NCc4ncc[nH]4)c3c2)o1`, for which the Potency result was “inactive”.

For the molecule `CCN(Cc1sccc1C)c1ncnc2ccc(-c3ccc4c(c3)OCO4)cc12`, the Potency entry was “inactive”. `COc1cccc(Nc2ncc3ncc(=O)n(C)c3n2)c1`: the Potency result is “inactive”. For the molecule `c1nc(NCC2CCCO2)c2ccc(-c3ccc4c(c3)OCO4)cc2n1` (stereo not given), the Potency entry was “inactive”.

For the molecule `NCCNc1ncnc2ccc(-c3ccc4c(c3)OCO4)cc12`, the Potency result was “inactive”.

Take `C#Cc1cccc(Nc2ncnc3cc(OCCOC)c(OCCOC)cc23)c1`: the Potency entry is “inactive”.

Consider `Cc1nc(C(C)N(C)c2ncnc3ccc(-c4ccc5c(c4)OCO5)cc23)cs1` (stereo not given), for which the Potency result is “inactive”. With `c1nc(N2CCOCC2)c2cc(-c3ccc4c(c3)OCO4)ccc2n1`, the Potency entry was “inactive”. With `c1cncc(-c2ccc3ncnc(NCc4ccc5c(c4)OCO5)c3c2)c1`, the Potency result is “inactive”. On to `CCNC(=O)c1ccc(-c2ccc3ncnc(NCc4ccc(C)o4)c3c2)o1`, for which the Potency entry is “inactive”.
